For assay [1], the target named is Estrogen receptor (Homo sapiens) (UniProt P03372). Briefly: qHTS assay for small molecule antagonists of estrogen receptor alpha signaling (AID 588513; active = well fitted curve in the direction sought with a large enough effect in the signal ratio, with a control signal flat, not every such curve was filed as active; inconclusive = small, poorly fitted or top-dose-only effect, or effect the other way, or a change in a side signal; inactive = no such curve, though single readings can be large or run the other way; the % refers to the signal ratio; also: potency is read from the fitted curve at half-maximal effect). The settings on record: ER-alpha-UAS-bla HEK293, beta-lactamase ratio, antagonist mode; series mostly up to 76.9 µM. The essentials:
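ER-alpha-UAS-bla GripTite HEK 293 cells in medium with 2% charcoal/dextran-treated FBS were preincubated 4 h at 37 C, dosed with compound (1:2 titration), stimulated with 0.5nM 17-beta-estradiol for 18 h, then read by CCF4 beta-lactamase fluorescence.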

The target of assay [2] is Bile acid receptor (Homo sapiens) (UniProt Q96RI1). Briefly: qHTS assay for small molecule agonists of farnesoid X receptor signaling (AID 588527). Also: potency is read from the fitted curve at half-maximal effect.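 As to activation: 0% = vehicle basal and 100% = reference agonist.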 The settings on record: HEK293T FXR-UAS-bla, beta-lactamase ratio, 16 h; activation: stronger effect = higher value. The essentials: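 FXR-UAS-bla HEK293T, 10% dialyzed FBS; cpds up to 92 uM titration, 16 h 37 C; CCF4 dye 2 h RT; fluorescence. Normalized to chenodeoxycholic acid 100 uM (100%) and DMSO (0%); Hill fit gives EC50, efficacy.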

Assay [3] deals with Peroxisome proliferator-activated receptor delta (Homo sapiens) (UniProt Q03181). Briefly: qHTS assay for small molecule agonists of peroxisome proliferator-activated receptor delta signaling (AID 588534).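 Also: 0% = DMSO basal wells and 100% = positive control agonist at 10 µM.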 The note with it: HEK293T PPARdelta-UAS-bla, beta-lactamase ratio, 18 h; series mostly up to 76.7 µM. The method, boiled down:
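EC50 and efficacy values derive from Hill fits of a concentration series in a beta-lactamase reporter cell assay. Exposure is 18 hrs at 37 C, with CCF4 fluorescence as the readout.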

Assay [4] addresses Vitamin D3 receptor (Homo sapiens) (UniProt P11473). Briefly: qHTS assay for small molecule antagonists of vitamin D receptor signaling (AID 588541).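 Also: receptor activated by calcitriol during compound treatment; % is scaled to controls: 0 for no effect and ±100 for the full control effect.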 The settings on record: HEK293T VDR-UAS-bla, beta-lactamase ratio, antagonist mode; series mostly up to 76.7 µM. The essentials: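 VDR-UAS-bla HEK293T cells (2000/well, 2% charcoal-stripped FBS) were treated with titrated compounds plus 1-alpha,25-dihydroxyvitamin D3 (50 nM or 3 nM final) for 16 h at 37 C. CCF4 beta-lactamase fluorescence was read; Hill fits gave IC50.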
On the technique in general: In qHTS, concentration-response curves come from the screen itself.

Assay [5] has the same target. Briefly: qHTS assay for small molecule agonists of vitamin D receptor signaling (AID 588543).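 Also: 0% = DMSO basal and 100% = reference agonist control.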 The settings on record: HEK293T VDR-UAS-bla, beta-lactamase ratio, 16 h; series mostly up to 76.8 µM. The method, boiled down:
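GeneBLAzer VDR-UAS-bla HEK293T cells in 2% charcoal-stripped FBS medium were dosed with compound titrations for 16 h at 37 °C; CCF4 β-lactamase readout (405 nm ex, 460/530 nm em). EC50 and efficacy from Hill fits, normalized to 50 nM calcitriol (100%) and DMSO (0%).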

In assay [6] the target is Thyroid hormone receptor beta (Homo sapiens) (UniProt P10828). Briefly: qHTS assay for small molecule agonists of thyroid hormone receptor beta signaling (AID 588545). Also: potency is read from the fitted curve at half-maximal effect.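 As to activation: 0% = DMSO only and 100% = 10 nM T3.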 The note with it: TR-UAS-bla GripTite HEK 293, beta-lactamase ratio, agonist mode, 18 h; series mostly up to 76.7 µM. The method, boiled down:
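Efficacy and EC50 values derive from Hill fits of qHTS titration data, normalized to 10 nM T3 and DMSO-only wells. HEK 293 reporter cells were stimulated for 18 hrs at 37 C, with beta-lactamase activity measured by CCF4 fluorescence.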

Assay [7] has the same target. Briefly: qHTS assay for small molecule antagonists of thyroid hormone receptor beta signaling (AID 588547; active = well fitted inhibition curve with a large enough effect in the signal ratio, with a control signal flat, not every such curve was filed as active; inconclusive = small, poorly fitted or top-dose-only effect, or effect the other way, or a change in a side signal; the % refers to the signal ratio;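 also: cells stimulated with 0.4 nM T3 agonist during compound exposure; % is scaled to controls: 0 for no effect and ±100 for the full control effect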). The note with it: TR-UAS-bla HEK293, beta-lactamase ratio, antagonist mode, 18 h. The method, boiled down: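 TR-UAS-bla GripTite HEK293 cells in 2% charcoal/dextran FBS medium were preincubated 4 h at 37 C, given compound (0.59 nM to 92 uM) plus 0.4 nM T3 (final) for 18 h, then CCF4 for 2 h at RT; Hill fit gave IC50.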

Assay [8] in a line: qHTS assay for small molecule activators of the p53 signaling pathway (AID 651743; active = well fitted activation curve with a large enough effect in the signal ratio, not every such curve was filed as active; inconclusive = small, poorly fitted or top-dose-only effect, or a change in a side signal; the % refers to the signal ratio; also: potency is read from the fitted curve at half-maximal effect; as to activation: % of control where 0% means no effect). The settings on record: HCT-116 p53RE-bla, beta-lactamase FRET ratio, 16 h; activation: stronger effect = higher value. The essentials: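 Here HCT-116 cells with an integrated p53-responsive beta-lactamase gene were incubated with compounds (16 hours, 37 C) after a 5-hour plating period; beta-lactamase activity was detected as fluorescence intensity via B/G FRET substrate.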

Assay [9] can be described thus: qHTS assay for small molecule disruptors of the mitochondrial membrane potential - 1 hr assay (AID 651754). Also: nearly all actives have a fitted effect of over 35% in size. Also: potency is read from the fitted curve at half-maximal effect. The settings on record: series mostly up to 92.2 µM. The method, boiled down:
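In this qHTS format, a 1 hr compound treatment of HepG2 cells precedes Mito-MPS staining, and membrane potential is judged from aggregate (red) against monomer (green) fluorescence intensity.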

A short description of assay [10]: Cellular Toxicity (caspase-3) Jurkat (AID 655; active = well fitted curve in the direction sought with a large enough effect; inconclusive = small, poorly fitted or top-dose-only effect, or another doubt; inactive = no such curve, though single readings can be large; an effect the other way counts as inactive or inconclusive;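 also: cells exposed to compound for 16 h at 37 °C before reading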; also: potency is read from the fitted curve at half-maximal effect). The settings on record: Jurkat caspase-3 activation, luminescence; caspase-3 activation: at 92.2 µM (top of the series), DMSO = 0%, tamoxifen = 100%. The essentials:
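Jurkat cells (5000/well) in complete medium were treated with compounds for 16 hr at 37 °C, then Caspase-Glo 3/7 luminescence was read after 20 min at room temperature. Data normalized to DMSO (basal) and 100 uM tamoxifen (100%); AC50 from Hill fit.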

Assay [11] can be described thus: Cell Viability - LYMP2-026 (AID 989; active = well fitted curve in the direction sought with a large enough effect; inconclusive = small, poorly fitted or top-dose-only effect, or another doubt; inactive = no such curve, though single readings can be large; an effect the other way counts as inactive or inconclusive;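 also: cells exposed to compound for 24 h at 37 °C; nearly all actives have a fitted effect of over 50% in size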; also: potency is read from the fitted curve at half-maximal effect). The note with it: LYMP2-026 lymphoblastoid cell viability, qHTS; series mostly up to 92.2 µM. The essentials: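 Acute toxicity screen in complete culture medium, with 24 hr compound exposure at 37 C. Viability read as cellular ATP via luciferase reaction, with tetraoctylammonium bromide (6.4pM to 92 uM) as positive control.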

For assay [12], the target named is Glucocorticoid receptor (Homo sapiens) (UniProt P04150). Briefly: qHTS assay for small molecule agonists of glucocorticoid receptor signaling (AID 588532; active = well fitted curve in the direction sought with a large enough effect in the signal ratio, with a control signal flat; inconclusive = small, poorly fitted or top-dose-only effect, or a change in a side signal; inactive = no such curve, though single readings can be large or run the other way; the % refers to the signal ratio; also: potency is read from the fitted curve at half-maximal effect;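 as to activation: 100% = dexamethasone at 0.1 µM and 0% = DMSO only wells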). The settings on record: HeLa MMTV-bla, beta-lactamase ratio, agonist, 18 h; activation: stronger effect = higher value, percent of dexamethasone control, DMSO zero. The essentials:
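MMTV-bla HeLa, beta-lactamase reporter; medium with 1% charcoal/dextran-stripped FBS; cpds up to 92 uM, 18 h, 37 C; CCF4 readout 460/530 nm; Hill fit → EC50, efficacy vs 0.1 uM dexamethasone = 100%.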

A short description of assay [13]: qHTS assay for small molecule antagonists of retinoid X receptor alpha signaling (AID 588546).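 Also: cells stimulated with 9-cis-retinoic acid as agonist; % is scaled to controls: 0 for no effect and ±100 for the full control effect.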 The note with it: HEK293T RXRa-UAS-bla, beta-lactamase ratio, antagonist mode; measured here: W530 green channel, cytotoxicity proxy. The method, boiled down: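 Beta-lactamase reporter inhibition, read as CCF4 fluorescence ratio (ex 405, em 460/530 nm) after 2 h at RT. HEK293T UAS-bla cells, 2500/well, were stimulated with 9-cis-RA at 500 or 100 nM final alongside test compound for 18 h at 37 C.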

Assay [14] can be described thus: qHTS assay for small molecule agonists of the antioxidant response element (ARE) signaling pathway (AID 651741; active = well fitted activation curve with a large enough effect in the signal ratio; inconclusive = small, poorly fitted or top-dose-only effect, or effect the other way, or a change in a side signal; the % refers to the signal ratio; also: potency is read from the fitted curve at half-maximal effect; as to activation: % of control where 0% means no effect). The note with it: HepG2 ARE-bla reporter, beta-lactamase FRET ratio, 16 h; series mostly up to 96 µM. The method, boiled down: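 Beta-lactamase reporter expression driven by the antioxidant response element in HepG2 cells was detected by fluorescence with LiveBLAzer B/G FRET substrate (2 h, room temperature) following 16 h compound treatment at 37 C.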

The values that follow come from PubChem BioAssay (NCATS).

Each structure is given as a SMILES string. Where “and” joins values, the source holds several entries; their conditions need not be identical. Identical values can stand only once. Calls of active or inactive are those of the source. Unless noted, calls follow the shape of the full dose curve.

Sequence of Peroxisome proliferator-activated receptor delta (Homo sapiens) (Q03181 whole entry, looked up): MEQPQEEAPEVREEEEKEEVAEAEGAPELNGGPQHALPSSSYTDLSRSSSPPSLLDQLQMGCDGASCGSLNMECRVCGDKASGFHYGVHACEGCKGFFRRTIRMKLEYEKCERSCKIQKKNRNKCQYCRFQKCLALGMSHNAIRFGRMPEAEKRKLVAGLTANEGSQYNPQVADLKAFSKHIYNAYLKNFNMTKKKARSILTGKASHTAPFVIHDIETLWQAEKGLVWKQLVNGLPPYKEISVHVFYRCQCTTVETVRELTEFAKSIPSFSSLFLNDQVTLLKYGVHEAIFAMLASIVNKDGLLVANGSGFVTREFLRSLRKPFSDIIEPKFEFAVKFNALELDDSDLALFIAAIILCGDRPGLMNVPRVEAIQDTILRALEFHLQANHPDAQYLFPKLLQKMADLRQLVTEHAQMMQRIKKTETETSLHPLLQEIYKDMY
Sequence of Vitamin D3 receptor (Homo sapiens) (P11473 whole entry, looked up): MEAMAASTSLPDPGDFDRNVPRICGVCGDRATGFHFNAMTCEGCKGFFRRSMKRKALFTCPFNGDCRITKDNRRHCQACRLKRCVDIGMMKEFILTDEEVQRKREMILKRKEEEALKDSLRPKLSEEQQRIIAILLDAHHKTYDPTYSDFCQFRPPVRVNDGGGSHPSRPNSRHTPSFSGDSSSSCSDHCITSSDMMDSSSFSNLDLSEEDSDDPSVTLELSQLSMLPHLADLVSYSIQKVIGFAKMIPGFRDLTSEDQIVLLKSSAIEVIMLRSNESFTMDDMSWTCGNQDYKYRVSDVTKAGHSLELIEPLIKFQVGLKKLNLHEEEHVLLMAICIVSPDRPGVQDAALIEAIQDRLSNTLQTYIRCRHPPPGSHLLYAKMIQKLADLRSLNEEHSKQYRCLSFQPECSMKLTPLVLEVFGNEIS
Sequence of Thyroid hormone receptor beta (Homo sapiens) (P10828 whole entry, looked up): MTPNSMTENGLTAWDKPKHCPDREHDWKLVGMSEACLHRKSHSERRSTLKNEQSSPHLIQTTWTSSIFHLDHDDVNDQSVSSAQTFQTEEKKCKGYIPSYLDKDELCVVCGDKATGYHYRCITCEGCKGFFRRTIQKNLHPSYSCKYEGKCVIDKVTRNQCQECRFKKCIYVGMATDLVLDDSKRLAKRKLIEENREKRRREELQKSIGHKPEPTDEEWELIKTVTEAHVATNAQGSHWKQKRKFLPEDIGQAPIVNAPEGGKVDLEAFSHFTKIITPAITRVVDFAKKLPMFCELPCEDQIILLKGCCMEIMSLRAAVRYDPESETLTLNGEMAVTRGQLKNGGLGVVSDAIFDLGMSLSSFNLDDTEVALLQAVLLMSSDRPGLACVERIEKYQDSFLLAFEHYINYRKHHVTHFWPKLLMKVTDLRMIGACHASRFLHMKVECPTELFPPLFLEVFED
Sequence of Glucocorticoid receptor (Homo sapiens) (P04150 whole entry, looked up): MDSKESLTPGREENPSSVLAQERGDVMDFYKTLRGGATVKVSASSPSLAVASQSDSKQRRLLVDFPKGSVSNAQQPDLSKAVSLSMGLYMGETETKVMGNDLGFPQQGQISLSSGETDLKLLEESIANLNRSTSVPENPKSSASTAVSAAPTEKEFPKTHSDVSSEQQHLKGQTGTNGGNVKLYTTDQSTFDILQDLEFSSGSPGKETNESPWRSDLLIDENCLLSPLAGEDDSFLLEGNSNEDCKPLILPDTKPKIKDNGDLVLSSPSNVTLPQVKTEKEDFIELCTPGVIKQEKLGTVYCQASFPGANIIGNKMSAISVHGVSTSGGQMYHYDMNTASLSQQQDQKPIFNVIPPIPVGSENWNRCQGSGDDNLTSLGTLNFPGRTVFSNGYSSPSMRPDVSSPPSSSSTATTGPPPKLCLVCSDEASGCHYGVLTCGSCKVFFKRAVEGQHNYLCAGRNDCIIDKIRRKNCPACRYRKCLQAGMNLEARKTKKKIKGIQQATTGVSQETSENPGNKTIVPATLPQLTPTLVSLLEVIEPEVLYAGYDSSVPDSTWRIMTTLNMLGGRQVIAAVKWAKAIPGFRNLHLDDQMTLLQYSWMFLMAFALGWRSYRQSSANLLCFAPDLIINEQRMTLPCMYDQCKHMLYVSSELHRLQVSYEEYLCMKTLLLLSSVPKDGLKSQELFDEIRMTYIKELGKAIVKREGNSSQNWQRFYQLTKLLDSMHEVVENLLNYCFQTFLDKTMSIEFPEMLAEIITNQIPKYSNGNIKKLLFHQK
Sequence of Bile acid receptor (Homo sapiens) (Q96RI1 whole entry, looked up): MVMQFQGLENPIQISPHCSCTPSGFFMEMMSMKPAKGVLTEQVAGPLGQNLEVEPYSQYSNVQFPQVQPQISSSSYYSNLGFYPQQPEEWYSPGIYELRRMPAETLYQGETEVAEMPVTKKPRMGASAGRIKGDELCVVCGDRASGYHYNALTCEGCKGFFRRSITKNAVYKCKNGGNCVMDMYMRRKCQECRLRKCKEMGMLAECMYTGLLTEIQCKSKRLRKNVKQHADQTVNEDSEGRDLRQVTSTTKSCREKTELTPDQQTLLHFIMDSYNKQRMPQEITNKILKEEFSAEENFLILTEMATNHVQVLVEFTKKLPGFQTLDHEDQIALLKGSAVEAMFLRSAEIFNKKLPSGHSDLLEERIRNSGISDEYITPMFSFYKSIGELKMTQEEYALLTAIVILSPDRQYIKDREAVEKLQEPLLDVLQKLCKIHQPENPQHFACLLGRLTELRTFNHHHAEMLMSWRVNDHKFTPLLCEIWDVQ
Sequence of Estrogen receptor (Homo sapiens) (P03372 whole entry, looked up): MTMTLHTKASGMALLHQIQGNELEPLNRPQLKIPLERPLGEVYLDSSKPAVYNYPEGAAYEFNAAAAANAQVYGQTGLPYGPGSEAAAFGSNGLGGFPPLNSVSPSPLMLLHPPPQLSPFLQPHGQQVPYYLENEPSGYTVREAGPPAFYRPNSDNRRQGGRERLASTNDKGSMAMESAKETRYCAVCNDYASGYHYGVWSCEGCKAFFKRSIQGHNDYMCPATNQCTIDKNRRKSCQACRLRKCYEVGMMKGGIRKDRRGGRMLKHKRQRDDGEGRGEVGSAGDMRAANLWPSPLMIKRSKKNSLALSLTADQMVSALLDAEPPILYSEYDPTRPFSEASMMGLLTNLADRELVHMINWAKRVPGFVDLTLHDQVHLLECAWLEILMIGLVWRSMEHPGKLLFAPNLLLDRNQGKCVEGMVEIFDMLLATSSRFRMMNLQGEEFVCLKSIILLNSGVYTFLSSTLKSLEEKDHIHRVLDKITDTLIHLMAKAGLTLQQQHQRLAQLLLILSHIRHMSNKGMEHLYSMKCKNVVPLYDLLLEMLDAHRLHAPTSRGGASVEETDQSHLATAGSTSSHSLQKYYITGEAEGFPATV

As for `C(=NC1CCCCC1)=NC1CCCCC1`, the Potency entry in [1], in assay [4], in assay [6] and in assay [9] was “inactive” in each case. The activation in assay [2] was 1.63% (inactive); in assay [8], 5% (inactive). Moreover, the outcome in assay [3] and in [5] was inactive. Moreover, the activity change % (negative = inhibition) in assay [7] was -20.1% (inactive) and -3.06% (inactive).
In the case of `Oc1c(Cl)cc(Cl)cc1Cl`, the activation in assay [8] was -6.01% (inactive) and -1.45% (inactive).
Take `C#CCO`: the caspase-3 activation in assay [10] was -1.9% (inactive). Also, the Potency result in [11], in assay [1], in assay [4] and in [6] was “inactive” in each case. The activation in [12] is 0.566% (inactive); in [8], 0.794% (inactive). Besides, the result in assay [3] and in [5] was inactive. For the same molecule, in [13], the max response is -7.57%. Moreover, the activity change % (negative = inhibition) in assay [7] was -4.81% (inactive).
Turning to `CC(=O)[O-].CC(=O)[O-].O.O.[Cd+2]`, the caspase-3 activation in assay [10] was 4.84% (inactive). Also, the Potency result in [6] and in assay [9] was “inactive” throughout.
For the molecule `O=[N+]([O-])c1cc(C(F)(F)F)cc([N+](=O)[O-])c1Cl`, the Potency in assay [11] is 31.6 µM (active). The Potency entry in [1], in assay [4], in assay [14] and in assay [9] was “inactive” in each case. The activation in assay [2] is -1.74% (inactive); in assay [12], -2.51% (inactive). The outcome in assay [3] and in [5] was inactive. Besides, the max response in assay [13] came out at 0.867%. The activity change % (negative = inhibition) in assay [7] was -4.32% (inactive).
Take `c1ccc2cc3c(cc2c1)-c1cccc2cccc-3c12`: the caspase-3 activation in assay [10] was -1.28% (inactive). Moreover, the Potency entry in assay [11], in assay [1] and in [9] was “inactive” throughout. Further, the Potency in assay [2] is 3.16 µM (active); in assay [12] it was 15.8 µM (active); in assay [6] it was 7.94 µM (active); in assay [14], 1.88 µM (active) and 1.93 µM (active); in assay [8], 6.31 µM (active) and 8.91 µM (active).
With `COP(=O)(OC)O/C(=C\Cl)c1cc(Cl)c(Cl)cc1Cl`, the Potency entry in assay [1] and in assay [6] was “inactive” throughout. For the same molecule, the activation was -2.88% (inactive) in assay [2] and -0.853% (inactive) in [8]. In addition, the outcome in assay [3] was inactive. In addition, the activity change % (negative = inhibition) in assay [7] is 2.4% (inactive). Besides, the Potency in assay [14] was 37.6 µM (active).
`C[C@@H]1CC[C@@]2(OC1)O[C@H]1[C@@H](O)[C@H]3[C@@H]4CC[C@H]5C[C@@H](O[C@@H]6O[C@H](CO)[C@H](O[C@@H]7O[C@H](CO)[C@@H](O)[C@H](O[C@@H]8OC[C@@H](O)[C@H](O)[C@H]8O)[C@H]7O[C@@H]7O[C@H](CO)[C@@H](O)[C@H](O[C@@H]8O[C@H](CO)[C@@H](O)[C@H](O)[C@H]8O)[C@H]7O)[C@H](O)[C@H]6O)[C@H](O)C[C@]5(C)[C@H]4CC[C@]3(C)[C@H]1[C@@H]2C`: the Potency in assay [11] was 15.8 µM (active); in assay [1], 8.91 µM [inconclusive] (active); in [9] it was 26.6 µM (active).
Regarding `Oc1c(Br)c(Br)c(Br)c(Br)c1Br`, the Potency in assay [10] is 31.6 µM (active); in assay [1], 39.8 µM [inconclusive] (active); in assay [9] it was 33.5 µM (active). Moreover, the Potency result in [11] was “inactive”. Further, in assay [12], the activation is 3.02% (inactive). Besides, the outcome in [3] and in assay [5] was inactive.
Regarding `OC(c1ccc(Cl)cc1)(c1ccc(Cl)cc1)C(Cl)(Cl)Cl`, the Potency result in assay [11], in assay [1], in assay [4] and in assay [9] was “inactive” each time. Also, the activation in [2] was 3.21% (inactive) and 2.17% (inactive); in [12] it was 4.22% (inactive). Besides, the result in assay [3] and in assay [5] was inactive. Further, the max response in assay [13] was -2.98%. Further, the activity change % (negative = inhibition) in assay [7] was -3.99% (inactive).
